Screening data: PubChem, several laboratories
Rtt109 Vps75 – inhibitors of Candida albicans Rtt109/Vps75 histone acetyltransferase; purified Rtt109/Vps75, ThioGlo CoA-SH fluorescence, 4 h; inhibition, % at 34.9 µM; Q5AAJ8; actives 0.16% (n = 330,000);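 active = inhibition of at least 50% in every replicate; inconclusive = best replicate reaches 50% inhibition but some replicates fall short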
LANA-H2A inh – blocks KSHV LANA binding to histone H2A/H2B; Q9QR71; cell-free LANA-H2A/H2B peptide, fluorescence polarization; inhibition, % (no concentration beside the values); actives 0.6% (n = 320,000); in the data active = inhibition mostly above about 10%, no sharp cut-off; inactive = mostly below about 6.7%
rCAG binder – molecules binding r(CAG) RNA repeats. inhibition, % at 3 µM. actives 1.3% (n = 370,000). r(CAG) RNA repeat, TO-PRO-1 dye displacement fluorescence;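 active = inhibition above the plate cutoff, the mean of all test compounds on that plate plus 3 SD, cut at about 35% in these data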;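 note: higher means more dye released from RNA so lower well fluorescence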
ABHD5-PLIN5 inh – ABHD5-PLIN5 protein interaction inhibition | Split G. princeps luciferase complementation, luminescence, 4 h | AID 602281 | inhibition, % at 4 µM | actives 0.78% (n = 360,000) | Q00G26+Q8WTS1;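 active = inhibition above the mean inhibition across every tested compound plus 3 SD, cut at about 22% in these data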
PRMT1 inh – inhibitors of human PRMT1. Q99873. recombinant PRMT1, activity-based probe fluorescence polarization. inhibition, % at 2.79 µM. actives 1.3% (n = 370,000). AID 652257;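 active = inhibition above about 21% made by adding two undisclosed values, limit read from the data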
ALR inh – blocks human ALR sulfhydryl oxidase activity. P55789. purified ALR, DTT oxidation, H2O2 HRP-luminol luminescence. inhibition, % (concentration not given with the values). actives 3.8% (n = 290,000);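 active = mean replicate inhibition above about 79%, with every replicate also reaching it, limit read from the data; inconclusive = only one of the two criteria met; inactive = mean below limit and not every replicate reaching it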
Target sequence (P55789 whole entry, looked up): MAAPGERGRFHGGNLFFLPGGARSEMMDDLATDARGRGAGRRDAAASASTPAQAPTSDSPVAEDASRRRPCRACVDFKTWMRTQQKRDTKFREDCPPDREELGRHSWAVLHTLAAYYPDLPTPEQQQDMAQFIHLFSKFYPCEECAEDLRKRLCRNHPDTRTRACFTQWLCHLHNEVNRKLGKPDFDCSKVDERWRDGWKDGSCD
ABHD5 PLIN5 conf – ABHD5-PLIN5 interaction inhibition, confirmed | AID 651612 | inhibition, % at 4 µM | shares compounds with ABHD5-PLIN5 inh | actives 67% (n = 2,200) | biochemical ABHD5-PLIN5 interaction, luminescence; in the data active = inhibition above about 23%
HNF4 counter – counter-screen for ABHD5-PLIN5 inhibitors: HNF4 split-luciferase | actives 77% (n = 2,200) | shares compounds with ABHD5-PLIN5 inh | inhibition, % at 4 µM | AID 651674 | HNF4 dimerization, luminescence, biochemical;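 active = mean inhibition across replicate wells exceeding the computed hit threshold, cut at about 13% in these data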;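 note: light from luciferase halves that rejoin when HNF4 fusion proteins dimerize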
rCAG binder conf – r(CAG) RNA repeat binding, confirmation; TO-PRO-1 dye displacement fluorescence; AID 652065; actives 70% (n = 4,300); inhibition, % at 3 µM; shares compounds with rCAG binder;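 active = inhibition above a per-plate cutoff, the mean inhibition of sample wells plus 3 SD, cut at about 35% in these data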;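 note: loss of TO-PRO-1 fluorescence as compound displaces dye from 1x1 AA loop RNA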
DNA CAG counter – DNA CAG dye complex inhibition counter-screen; shares compounds with rCAG binder; d(CAG) DNA oligo TO-PRO-1 dye displacement, fluorescence; inhibition, % at 3 µM; actives 94% (n = 4,300);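 active = inhibition above its plate's cutoff, the mean test-well inhibition plus 3 SD, cut at about 4.8% in these data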;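 note: hits displace the dye from DNA and so lower well fluorescence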
PRMT1 confirm – confirmation of human PRMT1 inhibitors | shares compounds with PRMT1 inh | recombinant His-PRMT1, activity-based probe fluorescence polarization | inhibition, % at 2.79 µM | actives 42% (n = 3,300) | AID 687036;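 active = mean inhibition across replicates above the hit cutoff derived for the earlier primary screen, cut at about 22% in these data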
Hits are given with their value; – = inactive; ? = inconclusive; · = no result shown; ! = a repeat was not active. Compounds with a hit are over-represented: about 5.9% of the library has one in this group of screens.

SMILES	Rtt109 Vps75	LANA-H2A inh	rCAG binder	ABHD5-PLIN5 inh	PRMT1 inh	ALR inh	ABHD5 PLIN5 conf	HNF4 counter	PRMT1 confirm	others
O=C(/C=C/c1ccccc1)c1cc(Br)ccc(=O)c1O	–	–	50.8	43.9	34.2	–	76.2	67.8	27.9	rCAG binder conf=41.0;DNA CAG counter=17.0
C[C@@H]1CN([C@@H](C)CO)C(=O)c2cc(Br)cnc2O[C@@H]1CN(C)Cc1cncnc1	·	·	–	–	–	·	·	·	·
Cc1cccc(N=C2NC(=O)/C(=C/C=C/c3ccco3)S2)c1	–	–	52.1	24.5	27.6	·	47.9	34.0	–	rCAG binder conf=43.0;DNA CAG counter=22.5
COc1cc(N=c2ssnc2Cl)c(OC)cc1Cl	–	–	–	41.2!	93.7	–	74.4	105.7	91.4
Nc1ccc(C(=O)C(=O)c2ccc(N)cc2)cc1	–	–	–	–	–	–	·	·	·
CCOC(=O)C(=O)Nc1ccc(F)cc1	–	–	–	–	–	–	·	·	·
COc1ccc(/C=N/n2c(-c3ccccc3)n[nH]c2=S)cc1	–	–	–	–	–	–	·	·	·
O=C1CCN(CC2CCCCC2)C=C1C(=O)c1ccccc1	–	·	–	–	–	·	·	·	·
CCCCOc1[nH]c2nc(-c3ccco3)n(Cc3ccco3)c(=N)c2c1C#N	–	–	–	48.0	35.0	–	25.2	47.5	31.8
CN[C@H]1C[C@H]2c3[nH]c4cccc(-c5cccc(C)c5)c4c3CCN2C(=O)[C@H]1[C@H](C)O	·	·	–	·	–	·	·	·	·
Cc1ccc(/C=C/C(=O)NCc2cccs2)o1	–	–	–	24.5	31.6	–	–	18.0	–
CCn1c(Cl)c(C=O)s/c1=N\S(=O)(=O)c1ccccc1	–	–	–	48.1	49.1	–	70.6	105.1	26.6
Cc1c(C(=O)NCc2ccc([N+](=O)[O-])cc2)sc(=O)n1Cc1ccc2c(c1)OCO2	·	·	–	–	–	·	·	·	·
Cc1nc2c(OCc3ccc(C#N)cc3)cccn2c1N(C)C(=O)CCC1CCCC1	·	·	–	–	–	·	·	·	·
Cc1ccc(-c2c(NC(=O)C3CC3)nc3ncccn23)cc1	·	·	–	·	–	·	·	·	·
CCOC(=O)/C=C/S(=O)(=O)c1ccc(NC(C)=O)cc1	123.6	–	–	77.4	43.8	98.1	78.2	108.8	35.1
Cc1cccc(NC2=CC(=O)OC(C)C2)c1 (stereo not drawn)	–	–	–	–	–	–	·	·	·
Cc1ccccc1N1C(=O)CC(Sc2nnc(-c3ccccc3)o2)C1=O (stereo not drawn)	–	–	–	35.0	83.4	–	59.8	98.2	67.6
Cc1ccc(/C=C2/NC(=O)N(Cc3ccc(Br)cc3)C2=O)o1	–	–	–	54.9	79.9	·	63.2	93.0	–
CCN1C(=O)N/C(=C/c2ccc(C)o2)C1=O	–	–	–	42.1	55.5	·	26.7	88.6	–
C=C1[C@@H](C)CN[C@@H]1CCO	·	·	–	·	–	·	·	·	·
Cc1ccc(/C=C/C(=O)N2CCN(S(=O)(=O)/C=C/c3ccccc3)CC2)o1	–	–	–	–	–	–	·	·	·
N#Cc1cc2c(=O)n3ccccc3nc2n(Cc2ccco2)c1=NC(=O)c1ccco1	–	–	–	49.9	31.9	–	–	25.9	–
C[C@H](CO)N1C[C@H](C)[C@@H](CN(C)C(=O)Nc2ccc(C(F)(F)F)cc2)Oc2c(NC(=O)Nc3ccc(C(F)(F)F)cc3)cccc2C1=O	–	–	–	–	–	–	·	·	·
COc1ccccc1N(C(C)=O)C1=C(Cl)C(=O)c2ccccc2C1=O	·	·	–	93.3	94.5	·	100.3	110.6	88.6
CC(=O)C1=C(S(=O)(=O)c2ccc(C)cc2)CS(=O)(=O)C1	?	·	–	29.0	75.6	·	98.8	110.5	89.2
